# Measured values reported in PubChem BioAssay (NCATS).
# “And” between values parts separate entries of the source, which are not always exact repeats. Equal entries are not always repeated. Results filed as inconclusive are left out. Entries that show only a call come without a potency. The source made the active and inactive calls. Unless noted, calls come from the whole dose curve; as a rule, active = well fitted curve in the direction sought with a large enough effect; inconclusive = small, poorly fitted or top-dose-only effect, or another doubt; inactive = no such curve, though single readings can be large; an effect the other way counts as inactive or inconclusive.
# Columns and labels:
# [1] = qHTS Assay for Lipid Storage Modulators (AID 1519; calls by dose curve); conditions: Drosophila S3 cells, BODIPY lipid droplet/cell ratio, laser cytometry, cells loaded with oleic acid
# Procedure, shortened: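 Cells seeded at 5,000 per well were treated with compounds over a concentration series and loaded with oleic acid (400 uM, as added). Lipid droplet fluorescence (488 nm excitation, 500-530 nm channel) was read by laser-scanning cytometry and normalized to 20 uM Triacsin C.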
# [2] = target: DNA repair nuclease/redox regulator APEX1 (Homo sapiens) (UniProt P27695); assay: qHTS Validation Assay for Inhibitors of the Human Apurinic/apyrimidinic Endonuclease 1 (APE1) (AID 1705;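 note: TAMRA fluorescence gain over two minutes as APE1 cuts a quenched THF abasic duplex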); conditions: purified APE1 endonuclease activity, fluorescence, titration; series mostly up to 57.1 µM
# DNA repair nuclease/redox regulator APEX1 (Homo sapiens), sequence (P27695 whole entry, looked up): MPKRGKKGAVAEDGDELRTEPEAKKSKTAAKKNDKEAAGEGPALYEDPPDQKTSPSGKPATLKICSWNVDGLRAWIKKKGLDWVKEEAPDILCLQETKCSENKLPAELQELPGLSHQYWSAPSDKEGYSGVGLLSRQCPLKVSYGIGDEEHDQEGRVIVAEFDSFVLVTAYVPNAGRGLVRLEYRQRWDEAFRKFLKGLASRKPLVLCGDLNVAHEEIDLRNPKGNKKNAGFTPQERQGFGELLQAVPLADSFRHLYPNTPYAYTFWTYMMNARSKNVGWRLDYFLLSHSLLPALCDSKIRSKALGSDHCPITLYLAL
# Procedure, shortened: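 Read-out: TAMRA fluorescence (525 nm ex, 598 nm em) from cleavage of a quenched THF abasic-site duplex, 50 nM final; activity taken as intensity change between third and first of three reads 60 s apart.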
# [3] = Counterscreen for APE1 Inhibitors: Fluorescent Dye Displacement Validation Assay (AID 1707); conditions: fluorescent dye displacement from DNA; series mostly up to 57.1 µM
# Procedure, shortened: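 Thiazole Orange (250 nM) bound to 50 nM TAMRA-labelled dsDNA with tetrahydrofuran abasic site; displacement by DNA-binding compounds lowers fluorescence. Buffer 50 mM Tris-HCl pH 7.5, 50 mM NaCl, 2 mM MgCl2, 0.01% Tween-20; endpoint read at 480/540 nm.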
# [4] = target: Endonuclease 4 (Escherichia coli (strain K12)) (UniProt P0A6C1); assay: Counterscreen for APE1 Inhibitors: qHTS Validation Assay for Inhibitors of Endonuclease IV (AID 1708); conditions: E. coli endonuclease IV, DNA cleavage fluorescence; series mostly up to 57.1 µM
# Procedure, shortened: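 Concentration-response counterscreen run identically to the APE1 assay: 15 min room-temperature preincubation of 2 nM enzyme with compound, reaction started with 50 nM quenched abasic DNA, progress taken from kinetic fluorescence.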
# [5] = qHTS for differential inhibitors of proliferation of Plasmodium falciparum line 7G8 (AID 1815); conditions: Plasmodium falciparum 7G8 proliferation inhibition; series mostly up to 28.7 µM;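 note: parasite growth measured after three days of incubation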; note: potency is the fitted concentration of half-maximal effect
# [6] = qHTS for differential inhibitors of proliferation of Plasmodium falciparum line GB4 (AID 1816); conditions: Potency: Plasmodium falciparum GB4 proliferation inhibition; series mostly up to 28.7 µM;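 note: parasite growth measured after 72 h incubation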; note: potency is the fitted concentration of half-maximal effect
# [7] = qHTS for differential inhibitors of proliferation of Plasmodium falciparum line 3D7 (AID 1876); note: potency is the fitted concentration of half-maximal effect; conditions: P. falciparum 3D7 proliferation inhibition; series mostly up to 28.7 µM
# [8] = qHTS for differential inhibitors of proliferation of Plasmodium falciparum line W2 (AID 1883); conditions: Potency: Plasmodium falciparum W2 proliferation inhibition; series mostly up to 28.7 µM;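 note: parasites grown with compound for 72 h before lysis and staining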; note: potency is the fitted concentration of half-maximal effect
# [9] = qHTS for differential inhibitors of proliferation of Plasmodium falciparum line D10 (AID 1877); conditions: series mostly up to 28.7 µM;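 note: parasites grown with compound for 72 h before DNA staining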
# [10] = qHTS for differential inhibitors of proliferation of Plasmodium falciparum line Dd2 (AID 1882); conditions: Potency: Plasmodium falciparum Dd2 proliferation inhibition; series mostly up to 28.7 µM; note: nearly all actives have a fitted effect of over 65% in size
# Procedure, shortened: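 Dd2-infected erythrocytes (0.3% parasitemia, 2.5% hematocrit final) incubated with compound 72 h at 37 C, 5% CO2; lysed with saponin/Triton buffer containing SYBR Green I, incubated overnight in the dark, then read by fluorescence (485/535 nm). Normalized to 0.29 uM artemisinin and DMSO.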
# [11] = measured here: cell count channel max response
# [12] = measured here: lipid channel max response
Structure (SMILES),"activity change, negative = inhibition ([1]; at 25.7 µM (top of the series))","activity change, negative = inhibition ([1]; at 57.5 µM (top of the series))","max response [1, 11]","max response [1, 12]",Potency [2],outcome [3],Potency [4],Potency [5],Potency [6],Potency [7],Potency [8],Potency [9],Potency [10]
CCCCCCCC/C=C\CCCCCCCC(=O)NCc1ccc(O)c(OC)c1,,-24.2% (inactive),15.7%,-12.6%,,,,,,,,,
O=C(O)CN(CCN(CC(=O)O)CC(=O)O)CCN(CC(=O)O)CC(=O)O,-4.98% (inactive),0.152% (inactive),-17.8% and 39.9%,-19.2% and 38.7%,,inactive,,,,inactive,inactive,inactive,inactive
O=C(CCNNC(=O)c1ccncc1)NCc1ccccc1,-0.0465% (inactive),1.21% (inactive),-2.07% and 1.8%,0.496% and 1.66%,inactive,inactive,,,,,,,inactive
CCN1CCc2nc(N)oc2CC1,,0.659% (inactive),-8.22%,-7.55%,inactive,inactive,inactive,inactive,inactive,inactive,inactive,inactive,inactive
CC(C)COCC(CN(Cc1ccccc1)c1ccccc1)N1CCCC1 (stereo unspecified),,2.08% (inactive),20%,26.2%,inactive,inactive,inactive,inactive,inactive,inactive,,inactive,inactive
c1cnc(N2CCN(Cc3ccc4c(c3)OCO4)CC2)nc1,3.16% (inactive),2.74% (inactive),-1.42% and -12.3%,3.03% and -8.1%,,inactive,inactive,inactive,,inactive,,inactive,inactive
COC(=O)C1=C(C)NC(C)=C(C(=O)OCCN(C)Cc2ccccc2)C1c1cccc([N+](=O)[O-])c1 (stereo unspecified),,2.25% (inactive),-9.5%,-7.38%,inactive,inactive,,,,,,,
CCN(CC)CCNC(=O)c1cc(S(C)(=O)=O)ccc1OC,-2.02% (inactive),7.41% (inactive) and 1.69% (inactive),-4.82% and 19.9% and -18.4%,-8.3% and 33.5% and -17.4%,,inactive,,inactive,inactive,inactive,inactive,inactive,inactive
NC(N)=NC(=O)Cc1c(Cl)cccc1Cl,-2.29% (inactive),1.08% (inactive),-10.4% and 9.91%,-13.2% and 12.7%,inactive,inactive,inactive,3.98 µM (active),3.98 µM (active),2.82 µM (active),3.16 µM (active),,inactive
